In PMC7862700, “An all-to-all approach to the identification of sequence-specific readers for epigenetic DNA modifications on cytosine”:

Tests used:
Test in all cases: DAPPL (digital affinity profiling via proximity ligation, sequencing); 10 mM Tris-HCl pH 7.5, 50 mM NaCl, 1 mM DTT, 4% glycerol, room temperature, 30 min; GST-TFs on glutathione beads, 16-mer random dsDNA library, 0.1% formaldehyde crosslink after washing; high values mean tight binding
FEV = target: T1, FEV (Homo sapiens, UniProt Q99581 1-238); conditions: protein: recombinant; tags: N-terminal GST; dsDNA, one strand shown
T1 sequence: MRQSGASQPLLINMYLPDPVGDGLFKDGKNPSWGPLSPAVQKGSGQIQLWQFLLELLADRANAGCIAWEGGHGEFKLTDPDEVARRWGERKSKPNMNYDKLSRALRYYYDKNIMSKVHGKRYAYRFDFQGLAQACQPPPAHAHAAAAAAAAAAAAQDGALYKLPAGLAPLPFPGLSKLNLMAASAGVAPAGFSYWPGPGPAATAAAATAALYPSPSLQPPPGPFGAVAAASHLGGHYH
How it was run: (§1)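 The binding signal reported is, for every hexamer, its read frequency for a factor over its read frequency for the tag-only sample. Reads came from pools of yeast-expressed, GST-fused human transcription factors on glutathione beads, barcoded with DNA and mixed with that sample, which were incubated with 200 nmole of a random double-stranded 16-mer DNA library in Tris/NaCl/DTT/glycerol buffer at room temperature for 30 min. After washing, the pools were crosslinked with 0.1% formaldehyde, proximity-ligated with BsaI/T4 ligase for 1 h at 37 °C, PCR-amplified and sequenced on an Illumina NextSeq500.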

ETV5 = ETV5 (Homo sapiens, UniProt P41161 1-510); conditions: protein: recombinant; tags: N-terminal GST; dsDNA, one strand shown
Chain of ETV5 (P41161 whole entry): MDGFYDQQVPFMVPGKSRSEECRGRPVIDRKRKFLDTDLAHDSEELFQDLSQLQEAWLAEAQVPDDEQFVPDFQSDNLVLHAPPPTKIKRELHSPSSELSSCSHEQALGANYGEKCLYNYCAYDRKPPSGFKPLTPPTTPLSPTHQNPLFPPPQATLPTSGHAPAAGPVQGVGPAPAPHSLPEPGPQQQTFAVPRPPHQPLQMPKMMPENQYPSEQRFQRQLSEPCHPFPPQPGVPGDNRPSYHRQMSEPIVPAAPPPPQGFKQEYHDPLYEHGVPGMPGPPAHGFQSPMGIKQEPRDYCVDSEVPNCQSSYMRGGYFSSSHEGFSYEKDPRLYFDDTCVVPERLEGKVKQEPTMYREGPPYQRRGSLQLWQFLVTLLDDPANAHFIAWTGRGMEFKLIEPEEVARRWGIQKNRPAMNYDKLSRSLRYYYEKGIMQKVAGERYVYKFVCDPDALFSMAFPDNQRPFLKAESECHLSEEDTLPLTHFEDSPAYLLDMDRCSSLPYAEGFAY
How it was run: as §1

HSF1 = HSF1 (Homo sapiens, UniProt Q00613 1-529); conditions: protein: recombinant; tags: N-terminal GST; chain copies: 3; dsDNA, one strand shown
Chain of HSF1 (Q00613 whole entry): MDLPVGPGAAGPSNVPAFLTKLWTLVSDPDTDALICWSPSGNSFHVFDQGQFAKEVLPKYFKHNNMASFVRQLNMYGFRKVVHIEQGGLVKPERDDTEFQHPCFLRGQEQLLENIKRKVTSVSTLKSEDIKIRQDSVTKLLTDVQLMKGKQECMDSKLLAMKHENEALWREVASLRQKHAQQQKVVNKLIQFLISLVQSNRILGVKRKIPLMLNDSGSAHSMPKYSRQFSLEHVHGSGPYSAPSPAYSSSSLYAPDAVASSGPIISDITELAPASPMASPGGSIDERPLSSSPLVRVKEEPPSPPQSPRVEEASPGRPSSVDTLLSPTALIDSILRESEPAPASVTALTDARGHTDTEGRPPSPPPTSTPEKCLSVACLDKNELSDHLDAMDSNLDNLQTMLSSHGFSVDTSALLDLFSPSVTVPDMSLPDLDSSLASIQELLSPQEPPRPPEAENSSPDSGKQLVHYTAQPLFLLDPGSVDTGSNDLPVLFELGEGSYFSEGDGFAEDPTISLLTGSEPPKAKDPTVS
How it was run: as §1

SPIC = target: T2, SPIC (Homo sapiens, UniProt Q8N5J4 1-248); conditions: protein: recombinant; tags: N-terminal GST; dsDNA, one strand shown
T2 sequence: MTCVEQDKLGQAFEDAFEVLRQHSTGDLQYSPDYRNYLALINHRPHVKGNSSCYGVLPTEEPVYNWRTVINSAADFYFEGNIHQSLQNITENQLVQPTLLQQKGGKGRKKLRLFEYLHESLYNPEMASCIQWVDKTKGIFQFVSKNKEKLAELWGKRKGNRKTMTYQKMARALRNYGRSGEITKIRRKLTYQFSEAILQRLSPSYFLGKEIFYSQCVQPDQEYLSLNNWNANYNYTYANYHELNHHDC
How it was run: as §1

ELF4 = ELF4 (Homo sapiens, UniProt Q99607 1-663); conditions: protein: recombinant; tags: N-terminal GST; dsDNA, one strand shown
Chain of ELF4 (Q99607 whole entry): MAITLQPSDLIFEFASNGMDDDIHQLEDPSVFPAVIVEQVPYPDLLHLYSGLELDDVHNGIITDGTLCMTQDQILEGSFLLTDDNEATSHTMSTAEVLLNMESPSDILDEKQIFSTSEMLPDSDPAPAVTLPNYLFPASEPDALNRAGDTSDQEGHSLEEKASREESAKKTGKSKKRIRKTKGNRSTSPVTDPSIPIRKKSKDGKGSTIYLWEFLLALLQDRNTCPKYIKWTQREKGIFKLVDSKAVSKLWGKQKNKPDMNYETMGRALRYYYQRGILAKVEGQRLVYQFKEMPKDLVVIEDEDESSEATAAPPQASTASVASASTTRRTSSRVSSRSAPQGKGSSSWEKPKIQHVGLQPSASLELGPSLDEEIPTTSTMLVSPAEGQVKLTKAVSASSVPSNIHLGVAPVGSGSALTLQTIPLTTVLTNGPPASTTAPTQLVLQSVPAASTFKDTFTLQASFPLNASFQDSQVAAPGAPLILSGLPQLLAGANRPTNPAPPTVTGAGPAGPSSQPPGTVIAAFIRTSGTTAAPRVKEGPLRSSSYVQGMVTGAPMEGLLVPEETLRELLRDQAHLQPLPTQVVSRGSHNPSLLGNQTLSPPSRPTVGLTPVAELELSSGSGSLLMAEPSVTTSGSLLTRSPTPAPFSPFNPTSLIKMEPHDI
How it was run: as §1

ELK4 = target: T3, ELK4 (Homo sapiens, UniProt P28324-2 1-405); conditions: protein: recombinant; tags: N-terminal GST; dsDNA, one strand shown
T3 sequence: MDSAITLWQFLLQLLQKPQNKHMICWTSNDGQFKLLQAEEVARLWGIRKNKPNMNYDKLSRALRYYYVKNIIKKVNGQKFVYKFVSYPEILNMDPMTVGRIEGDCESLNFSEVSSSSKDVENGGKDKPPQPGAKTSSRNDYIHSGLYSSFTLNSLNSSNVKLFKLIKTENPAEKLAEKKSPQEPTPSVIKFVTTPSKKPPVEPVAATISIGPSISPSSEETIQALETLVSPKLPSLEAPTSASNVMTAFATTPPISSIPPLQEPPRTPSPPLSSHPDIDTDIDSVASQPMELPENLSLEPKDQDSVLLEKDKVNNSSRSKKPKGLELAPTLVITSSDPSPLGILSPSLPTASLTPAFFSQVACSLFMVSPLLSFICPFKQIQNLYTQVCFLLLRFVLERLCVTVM
How it was run: as §1

ETV2 = target: T4, ETV2 (Homo sapiens, UniProt O00321 1-342); conditions: protein: recombinant; tags: N-terminal GST; dsDNA, one strand shown
T4 sequence: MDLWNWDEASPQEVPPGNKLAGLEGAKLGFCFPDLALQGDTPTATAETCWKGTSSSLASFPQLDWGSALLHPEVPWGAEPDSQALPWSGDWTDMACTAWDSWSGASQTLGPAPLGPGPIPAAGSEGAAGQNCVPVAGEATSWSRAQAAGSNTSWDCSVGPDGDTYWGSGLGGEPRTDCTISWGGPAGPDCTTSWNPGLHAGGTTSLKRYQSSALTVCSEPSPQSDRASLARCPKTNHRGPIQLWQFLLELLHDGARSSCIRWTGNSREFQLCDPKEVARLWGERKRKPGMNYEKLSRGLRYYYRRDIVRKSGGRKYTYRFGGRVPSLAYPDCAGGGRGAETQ
How it was run: as §1

ELF3 = target: T5, ELF3 (Homo sapiens, UniProt P78545 1-371); conditions: protein: recombinant; tags: N-terminal GST; dsDNA, one strand shown
T5 sequence: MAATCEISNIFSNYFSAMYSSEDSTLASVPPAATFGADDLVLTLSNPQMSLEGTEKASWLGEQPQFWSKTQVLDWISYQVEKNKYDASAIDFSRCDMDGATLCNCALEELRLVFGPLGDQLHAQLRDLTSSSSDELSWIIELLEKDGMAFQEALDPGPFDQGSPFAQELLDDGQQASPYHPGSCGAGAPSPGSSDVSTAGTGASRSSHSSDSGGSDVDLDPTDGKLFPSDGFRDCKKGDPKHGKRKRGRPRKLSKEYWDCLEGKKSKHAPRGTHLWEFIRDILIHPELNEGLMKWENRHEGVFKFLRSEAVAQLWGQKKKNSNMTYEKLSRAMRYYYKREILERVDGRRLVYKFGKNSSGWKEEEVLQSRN
How it was run: as §1

ETV1 = ETV1 (Homo sapiens, UniProt P50549 1-477); conditions: protein: recombinant; tags: N-terminal GST; dsDNA, one strand shown
Chain of ETV1 (P50549 whole entry): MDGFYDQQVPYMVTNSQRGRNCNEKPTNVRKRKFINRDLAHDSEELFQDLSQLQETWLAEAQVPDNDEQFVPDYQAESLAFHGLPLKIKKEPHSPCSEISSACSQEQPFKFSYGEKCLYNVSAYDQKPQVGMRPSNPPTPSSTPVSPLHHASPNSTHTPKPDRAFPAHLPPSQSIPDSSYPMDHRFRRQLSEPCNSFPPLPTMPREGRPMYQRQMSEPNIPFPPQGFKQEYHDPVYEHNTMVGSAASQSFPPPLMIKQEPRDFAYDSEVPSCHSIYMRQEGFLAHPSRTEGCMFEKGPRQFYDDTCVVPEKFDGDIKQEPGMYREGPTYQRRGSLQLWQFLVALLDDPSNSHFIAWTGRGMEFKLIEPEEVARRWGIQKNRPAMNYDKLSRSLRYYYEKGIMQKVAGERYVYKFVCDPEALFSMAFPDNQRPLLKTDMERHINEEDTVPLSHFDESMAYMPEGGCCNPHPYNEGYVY
How it was run: as §1

ERF = target: T6, ERF (Homo sapiens, UniProt P50548 1-548); conditions: protein: recombinant; tags: N-terminal GST; dsDNA, one strand shown
T6 sequence: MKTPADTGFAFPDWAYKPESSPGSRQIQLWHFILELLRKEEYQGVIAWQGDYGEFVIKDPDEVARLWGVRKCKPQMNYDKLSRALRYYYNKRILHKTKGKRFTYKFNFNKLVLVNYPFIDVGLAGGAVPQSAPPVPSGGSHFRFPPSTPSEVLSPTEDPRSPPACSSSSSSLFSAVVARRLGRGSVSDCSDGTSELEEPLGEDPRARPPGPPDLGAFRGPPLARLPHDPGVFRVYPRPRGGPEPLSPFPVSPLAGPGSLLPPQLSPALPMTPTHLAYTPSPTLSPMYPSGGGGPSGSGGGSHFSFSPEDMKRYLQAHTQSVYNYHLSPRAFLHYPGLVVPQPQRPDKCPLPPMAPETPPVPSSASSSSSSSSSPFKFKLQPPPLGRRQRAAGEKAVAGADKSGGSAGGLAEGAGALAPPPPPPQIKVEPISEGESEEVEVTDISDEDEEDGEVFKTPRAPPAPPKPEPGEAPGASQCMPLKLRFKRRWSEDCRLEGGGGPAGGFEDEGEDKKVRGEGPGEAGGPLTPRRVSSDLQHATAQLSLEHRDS
How it was run: as §1

ETV3L = target: T7, ETV3L (Homo sapiens, UniProt Q6ZN32 1-361); conditions: protein: recombinant; tags: N-terminal GST; dsDNA, one strand shown
T7 sequence: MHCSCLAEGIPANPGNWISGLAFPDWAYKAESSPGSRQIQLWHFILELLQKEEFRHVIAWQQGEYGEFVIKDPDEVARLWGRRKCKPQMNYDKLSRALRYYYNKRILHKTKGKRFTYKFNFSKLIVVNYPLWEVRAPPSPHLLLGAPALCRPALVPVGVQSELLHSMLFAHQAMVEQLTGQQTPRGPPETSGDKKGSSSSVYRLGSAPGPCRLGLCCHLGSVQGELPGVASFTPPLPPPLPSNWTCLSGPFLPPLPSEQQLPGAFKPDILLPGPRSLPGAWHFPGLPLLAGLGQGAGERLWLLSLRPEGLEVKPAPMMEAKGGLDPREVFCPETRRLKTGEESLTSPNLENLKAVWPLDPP
How it was run: as §1

ETS2 = target: T8, ETS2 (Homo sapiens, UniProt P15036 1-469); conditions: protein: recombinant; tags: N-terminal GST; dsDNA, one strand shown
T8 sequence: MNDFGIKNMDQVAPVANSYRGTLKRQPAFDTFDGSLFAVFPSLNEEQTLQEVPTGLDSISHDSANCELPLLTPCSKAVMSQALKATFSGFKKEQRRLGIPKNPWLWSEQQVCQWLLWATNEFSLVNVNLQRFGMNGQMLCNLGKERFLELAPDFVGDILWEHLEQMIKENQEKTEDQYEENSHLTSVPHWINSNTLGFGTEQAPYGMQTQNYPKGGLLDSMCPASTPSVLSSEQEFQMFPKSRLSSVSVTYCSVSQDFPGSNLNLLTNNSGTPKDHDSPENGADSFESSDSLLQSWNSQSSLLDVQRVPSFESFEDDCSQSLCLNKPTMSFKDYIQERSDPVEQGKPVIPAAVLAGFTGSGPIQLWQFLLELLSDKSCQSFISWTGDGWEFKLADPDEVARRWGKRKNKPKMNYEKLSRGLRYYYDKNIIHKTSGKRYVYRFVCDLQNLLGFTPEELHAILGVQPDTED
How it was run: as §1

SPDEF = target: T9, SPDEF (Homo sapiens, UniProt O95238 1-335); conditions: protein: recombinant; tags: N-terminal GST; dsDNA, one strand shown
T9 sequence: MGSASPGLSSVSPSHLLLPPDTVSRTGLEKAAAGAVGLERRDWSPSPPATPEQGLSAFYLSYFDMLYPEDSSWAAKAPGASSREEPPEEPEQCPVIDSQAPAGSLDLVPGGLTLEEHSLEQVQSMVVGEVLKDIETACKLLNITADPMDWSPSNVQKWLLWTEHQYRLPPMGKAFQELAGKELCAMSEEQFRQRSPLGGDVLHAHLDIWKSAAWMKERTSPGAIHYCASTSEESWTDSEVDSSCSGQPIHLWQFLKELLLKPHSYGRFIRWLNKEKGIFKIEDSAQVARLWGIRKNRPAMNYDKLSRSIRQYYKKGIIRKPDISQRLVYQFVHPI
How it was run: as §1

ETV7 = target: T10, ETV7 (Homo sapiens, UniProt Q9Y603 1-341); conditions: protein: recombinant; tags: N-terminal GST; dsDNA, one strand shown
T10 sequence: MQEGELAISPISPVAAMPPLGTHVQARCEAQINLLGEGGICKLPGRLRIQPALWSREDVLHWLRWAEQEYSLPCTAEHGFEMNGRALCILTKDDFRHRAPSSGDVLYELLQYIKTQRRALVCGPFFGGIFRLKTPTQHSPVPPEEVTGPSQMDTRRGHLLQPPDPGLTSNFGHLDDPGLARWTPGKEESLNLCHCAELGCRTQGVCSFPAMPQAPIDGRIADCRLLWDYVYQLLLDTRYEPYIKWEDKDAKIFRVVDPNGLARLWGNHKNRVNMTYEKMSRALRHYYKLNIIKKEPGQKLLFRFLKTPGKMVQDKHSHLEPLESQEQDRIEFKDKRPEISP
How it was run: as §1

ELF5 = target: T11, ELF5 (Homo sapiens, UniProt Q9UKW6-2 1-255); conditions: protein: recombinant; tags: N-terminal GST; dsDNA, one strand shown
T11 sequence: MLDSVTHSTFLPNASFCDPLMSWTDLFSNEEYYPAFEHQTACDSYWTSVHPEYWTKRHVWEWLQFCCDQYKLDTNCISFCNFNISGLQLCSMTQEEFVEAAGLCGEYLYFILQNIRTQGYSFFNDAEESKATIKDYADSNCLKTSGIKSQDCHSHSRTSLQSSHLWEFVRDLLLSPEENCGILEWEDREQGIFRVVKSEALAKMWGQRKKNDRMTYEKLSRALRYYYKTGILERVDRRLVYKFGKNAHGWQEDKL
How it was run: as §1

ETV3 = target: T12, ETV3 (Homo sapiens, UniProt P41162-2 1-143); conditions: protein: recombinant; tags: N-terminal GST; dsDNA, one strand shown
T12 sequence: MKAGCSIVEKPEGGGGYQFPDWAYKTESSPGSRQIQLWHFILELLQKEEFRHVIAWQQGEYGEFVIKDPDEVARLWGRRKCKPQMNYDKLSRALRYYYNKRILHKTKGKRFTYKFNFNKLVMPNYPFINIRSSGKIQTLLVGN
How it was run: as §1

ETV6 = ETV6 (Homo sapiens, UniProt P41212 1-452); conditions: protein: recombinant; tags: N-terminal GST; dsDNA, one strand shown
Chain of ETV6 (P41212 whole entry): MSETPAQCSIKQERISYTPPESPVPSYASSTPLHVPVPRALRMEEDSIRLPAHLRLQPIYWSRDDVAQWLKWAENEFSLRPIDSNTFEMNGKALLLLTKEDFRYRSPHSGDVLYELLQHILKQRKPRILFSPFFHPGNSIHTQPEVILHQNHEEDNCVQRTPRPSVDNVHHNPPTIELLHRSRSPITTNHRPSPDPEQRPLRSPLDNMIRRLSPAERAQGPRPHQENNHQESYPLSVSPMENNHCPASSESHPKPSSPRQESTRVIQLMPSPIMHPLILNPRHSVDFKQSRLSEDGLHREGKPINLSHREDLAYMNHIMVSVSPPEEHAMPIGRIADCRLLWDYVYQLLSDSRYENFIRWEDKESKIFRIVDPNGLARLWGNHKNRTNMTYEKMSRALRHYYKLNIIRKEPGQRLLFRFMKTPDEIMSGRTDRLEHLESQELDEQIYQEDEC
How it was run: as §1

CTGCCA was tested. Which binding signal (FEV) did it give?
The binding signal was 1.24 fold enrichment (6-mer frequency, TF over GST control).

And the binding signal (ETV5)?
Its binding signal is 1.15 fold enrichment (6-mer frequency, TF over GST control).

And the binding signal (HSF1)?
The binding signal was 1 fold enrichment (6-mer frequency, TF over GST control).

And the binding signal (SPIC)?
The binding signal was 1.18 fold enrichment (6-mer frequency, TF over GST control).

And the binding signal (ELF4)?
The binding signal was 1.25 fold enrichment (6-mer frequency, TF over GST control).

What about the binding signal (ELK4) of the same sequence?
Its binding signal is 1.33 fold enrichment (6-mer frequency, TF over GST control).

What about the binding signal (ETV2) of the same sequence?
Its binding signal is 1.03 fold enrichment (6-mer frequency, TF over GST control).

And the binding signal (ELF3)?
Its binding signal is 1.22 fold enrichment (6-mer frequency, TF over GST control).

What about the binding signal (ETV1) of the same sequence?
Its binding signal is 1.17 fold enrichment (6-mer frequency, TF over GST control).

What about the binding signal (ERF) of the same sequence?
Its binding signal is 1.18 fold enrichment (6-mer frequency, TF over GST control).

What about the binding signal (ETV3L) of the same sequence?
Its binding signal is 1.25 fold enrichment (6-mer frequency, TF over GST control).

What about the binding signal (ETS2) of the same sequence?
Its binding signal is 1.18 fold enrichment (6-mer frequency, TF over GST control).

And the binding signal (SPDEF)?
The binding signal was 1.15 fold enrichment (6-mer frequency, TF over GST control).

What about the binding signal (ETV7) of the same sequence?
Its binding signal is 1.08 fold enrichment (6-mer frequency, TF over GST control).

And the binding signal (ELF5)?
The binding signal was 1.2 fold enrichment (6-mer frequency, TF over GST control).

What about the binding signal (ETV3) of the same sequence?
Its binding signal is 1.09 fold enrichment (6-mer frequency, TF over GST control).

And the binding signal (ETV6)?
The binding signal was 1.14 fold enrichment (6-mer frequency, TF over GST control).
